Source: PubChem (several laboratories)
Shown are actives, neighbours in structure and some others; about 3.1% of the full set was active somewhere.
Rin1-Abl PPI inh: inhibitors of human Rin1-Abl protein interaction. P00519+Q13671. TR-FRET Rin1/Abl binding, biochemical. inhibition, % at 7.35 µM. hit rate 0.4% among 360,000. AID 588664; in the data active = inhibition above about 5%, passing the limit was not always enough
Neddyl block: inhibitors of human cullin neddylation | P61081+Q13564 | TR-FRET cullin neddylation, biochemical | calls only at 25 µM | hit rate 0.58% among 360,000 | AID 651699; in the data active = inhibition above about 36%
MBD2 inh: MBD2-methylated oligo binding inhibition; Q9UBB5; TR-FRET, MBD2 binding to methylated oligonucleotide; inhibition, % at 4.4 µM; hit rate 0.31% among 370,000; in the data active = inhibition above about 13%
KLK7 zymogen act: activators of human kallikrein-7 zymogen | P49862 | purified proKLK7, EDANS-DABCYL substrate fluorescence; 100% is mature enzyme control, 0% vehicle | activation, % at 7 µM | hit rate 0.9% among 370,000 | AID 652039;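 active = activation above the mean of all tested compounds plus 3 SD, computed per campaign excluding outliers beyond control limits, cut at about 13% in these data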
UHRF1 MBD2 ctr: UHRF1 methyl-DNA binding inhibition; Q96T88; UHRF1 binding to methylated oligo, TR-FRET; inhibition, % at 4.4 µM; hit rate 0.75% among 370,000; in the data active = inhibition above about 21%;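 also: UHRF1 SRA domain binding a hemimethylated CpG hairpin DNA probe; 0% = median of test compound wells and 100% = reference inhibitor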
Target sequence (Q96T88 whole entry, looked up, the tested form may be a part): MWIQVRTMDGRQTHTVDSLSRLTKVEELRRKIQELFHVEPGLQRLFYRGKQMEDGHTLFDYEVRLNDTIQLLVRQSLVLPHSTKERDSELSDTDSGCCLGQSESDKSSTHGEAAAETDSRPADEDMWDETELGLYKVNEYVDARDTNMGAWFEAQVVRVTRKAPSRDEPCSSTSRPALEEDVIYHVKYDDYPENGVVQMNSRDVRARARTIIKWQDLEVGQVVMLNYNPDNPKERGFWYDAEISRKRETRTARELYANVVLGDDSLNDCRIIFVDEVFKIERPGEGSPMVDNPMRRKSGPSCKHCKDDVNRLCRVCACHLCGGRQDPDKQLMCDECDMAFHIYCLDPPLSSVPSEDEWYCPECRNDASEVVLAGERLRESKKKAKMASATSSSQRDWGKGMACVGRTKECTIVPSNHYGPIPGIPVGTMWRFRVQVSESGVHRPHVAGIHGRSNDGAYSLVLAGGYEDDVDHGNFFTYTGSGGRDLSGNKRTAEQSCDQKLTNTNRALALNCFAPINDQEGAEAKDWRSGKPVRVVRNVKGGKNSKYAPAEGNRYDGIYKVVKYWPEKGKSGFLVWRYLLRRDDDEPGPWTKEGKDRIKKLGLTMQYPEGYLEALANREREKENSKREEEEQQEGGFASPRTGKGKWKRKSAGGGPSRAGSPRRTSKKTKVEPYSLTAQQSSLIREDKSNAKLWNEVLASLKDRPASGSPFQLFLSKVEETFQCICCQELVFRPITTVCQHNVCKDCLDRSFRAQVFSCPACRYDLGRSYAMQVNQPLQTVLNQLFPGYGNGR
LEDGF integ inh: blocks HIV-1 LEDGF/p75-dependent DNA integration; TR-FRET IN-LEDGF/p75 DNA integration, Eu/Cy5; inhibition, % at 3.7 µM; hit rate 0.64% among 370,000; AID 743269;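 active = inhibition above the screen-wide mean plus 3 SD, cut at about 13% in these data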;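 also: signal is the Cy5 over europium emission ratio at 671 and 618 nm; 0% = plate median of compound wells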
Neddyl inh conf: confirmation of human cullin neddylation inhibitors | shares compounds with Neddyl block | hit rate 13% among 1,800 | TR-FRET cullin neddylation biochemical assay | AID 652217 | calls only at 25 µM; in the data active = inhibition above about 40%;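 also: neddylation substrate is the cullin 1 ring ligase complex with SKP2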
* hit, by the source's call; i = inactive; · = no result given; + = active, no number.

SMILES | Rin1-Abl PPI inh | Neddyl block | MBD2 inh | KLK7 zymogen act | UHRF1 MBD2 ctr | LEDGF integ inh | Neddyl inh conf
C=CCNc1oc(-c2cccs2)nc1C#N | -3.5 | · | -0.8 | -8.9 | -2.1 | 0.7 | ·
COc1ccc(S(=O)(=O)N2CCCCC2)cc1NC(=O)CSc1ncnc2ccccc12 | -1.5 | i | -0.8 | -0.2 | 0.1 | -0.2 | ·
COCc1ccc(C(=O)Nc2ccc(C(=O)O)cc2)o1 | -0.6 | i | -3.6 | 0.6 | 4.8 | 3.9 | ·
CCN1C(=O)c2cccc3c(S(=O)(=O)Nc4ccc(OC)cc4OC)ccc1c23 | -0.7 | i | -0.5 | 0.4 | -2.1 | -0.1 | ·
COc1ccccc1N(CC(O)Cn1c2ccccc2c2ccccc21)S(=O)(=O)c1ccccc1 (stereo not drawn) | 2.8 | i | 6.8 | -0.8 | 21.2* | -0.2 | ·
CSc1nsc(SC)c1NC(=O)OCC1CCCO1 (stereo not drawn) | -0.9 | i | 4.6 | -0.7 | 1.6 | 1.1 | ·
COc1ccc(C(=O)NCC2CCCO2)cc1 (stereo not drawn) | -0.7 | i | -2.9 | -0.7 | 2.6 | 0.7 | ·
COc1cccc(NC(=O)C2CCCN2C(=O)Nc2cccc(F)c2)c1 (stereo not drawn) | 2.1 | i | 3.3 | -1.2 | 63.3* | -1.1 | ·
Cc1ccc(S(=O)(=O)Nc2cncnc2NS(=O)(=O)c2ccc(C)cc2)cc1 | 3.3 | i | 5.6 | -0.3 | 42.4* | -1.0 | ·
COc1ccccc1NS(=O)(=O)c1cccc(C(=O)N/N=C/c2ccc(N3CCOCC3)cc2)c1 | -5.3 | + | -4.6 | 5.8 | -2.5 | 0.0 | i
CC1(C(=O)NS(=O)(=O)c2ccccc2Cl)CCN1C(=O)C1CCCCC1 (stereo not drawn) | 1.7 | i | -1.5 | 0.6 | 2.3 | -4.2 | ·
CN(C)c1cccc(C(=O)OCC(=O)Nc2ccccc2-c2ccccc2)c1 | -0.7 | + | -3.0 | -0.6 | 2.3 | 1.4 | i
Nc1nc(Nc2ccccc2F)nc(N2CCOCC2)c1[N+](=O)[O-] | -0.4 | i | 4.5 | 0.7 | 0.4 | -2.4 | ·
COc1ccc(C(=O)NC2CC3CCCC(C2)N3Cc2ccccc2)c(OC)c1 (stereo not drawn) | -0.8 | + | -4.5 | 0.8 | -0.8 | 2.5 | i
CNc1cnc(-c2ccc(O)c(OC)c2)cn1 | -2.0 | i | -6.8 | 1.2 | -3.9 | 0.1 | ·
N#Cc1cccnc1N1CCN(C(=O)COCC(=O)O)CC1 | -1.1 | + | 4.4 | -0.4 | -1.0 | -2.5 | +
C[C@H]1[C@@H](NC(=O)C2CCC2)CC[C@@]23CCCN2C(=O)CCC[C@@H]13 | · | · | -4.3 | · | 1.1 | 9.6 | ·
CC1(c2nnnn2Cc2ccccc2)CCC(=O)N1Cc1ccc(F)cc1 (stereo not drawn) | · | i | 4.7 | 0.2 | 0.8 | -0.8 | ·
O=C(c1ccccc1)N(CCO)Cc1cc2cc3c(cc2[nH]c1=O)OCCO3 | 2.7 | + | 0.8 | 0.9 | -0.9 | -2.9 | i
O=c1ccc(/C=C/c2ccccc2)nn1Cc1ccccc1 | 4.5 | + | 2.4 | -4.3 | 1.6 | 0.8 | i
Cc1ccc(-c2nnc(Nc3ccc(CC(N)=O)cc3)c3ccccc23)cc1 | -0.7 | + | -8.2 | 0.2 | -1.5 | -3.1 | i
CC1(C)Cc2c(c(N3CCOCC3)nc3sc(C(=O)N4CCCCC4)c(N)c23)CO1 | -0.2 | i | -0.9 | 0.4 | -4.8 | 2.5 | ·
O=C(O)c1ccc2c(=O)n3c(nc2c1)/C(=C/c1ccc(C(F)(F)F)cc1)CC3 | -0.2 | + | 2.4 | 3.9 | -1.1 | -1.1 | +
CN(C)CCCNc1oc(-c2ccccc2)nc1C#N | 0.5 | · | -3.1 | 12.6 | 3.5 | 0.5 | ·
O=C(COc1ccccc1)Nc1nnc(-c2ccc(Cl)s2)o1 | -4.0 | + | 1.1 | -0.6 | -0.5 | 3.0 | i
SMILES | Rin1-Abl PPI inh | Neddyl block | MBD2 inh | KLK7 zymogen act | UHRF1 MBD2 ctr | LEDGF integ inh | Neddyl inh conf
O=C(c1cc2c(s1)-c1ccccc1OC2)N1CCN(c2ccccc2)CC1 | -0.1 | · | -1.4 | -5.2 | -0.5 | 3.0 | ·
Cc1nc2ccc(-c3nc4ccccc4[nH]3)cc2[nH]1 | 0.2 | + | 7.4 | 0.5 | 4.2 | -0.8 | i
Cc1ccsc1/C=N/NC(=O)c1sccc1C | 3.1 | i | 3.0 | 0.3 | -1.2 | 1.1 | ·
O=S(=O)(c1ccc(Cl)cc1)N1CCN(c2ccc(N3CCOCC3)nn2)CC1 | 1.4 | + | -0.4 | 0.3 | -1.8 | -0.1 | i
COc1ccc(OC)c(C2C(C(=O)Nc3ccccc3OC)=C(C)Nc3nc(CCCO)nn32)c1 (stereo not drawn) | 1.6 | i | 2.3 | 0.0 | -1.5 | 8.8 | ·
CC1=C(C(=O)N(C)C)CC(CC(=O)NCc2cccs2)C(=O)N1Cc1ccccc1 (stereo not drawn) | 1.2 | i | 3.7 | 0.2 | 0.2 | 3.7 | ·
CCC(=O)N(Cc1ccco1)Cc1cc2cc3c(cc2[nH]c1=O)OCO3 | -2.2 | + | -0.5 | 2.0 | -2.0 | -2.3 | i
CC[C@]12c3[nH]c4ccccc4c3CCN1C(=O)C(CC(=O)NCCN1CCOCC1)C[C@@H]2C(=O)N1CCN(C(=O)c2ccco2)CC1 (stereo partly drawn) | 1.9 | i | -1.2 | 0.8 | 1.8 | 2.1 | ·
Fc1ccccc1-c1nc(NCc2ccco2)c2ccccc2n1 | 3.7 | i | 4.3 | 0.5 | -1.3 | -2.7 | ·
O=c1[nH]c2ccccc2c2cn(-c3ccccc3)nc12 | -0.9 | + | -1.1 | 0.9 | -3.4 | -0.7 | i
Cc1nc(/C=C/c2ccccc2)cc(/C=C/c2ccccc2)n1 | -3.5 | i | -4.5 | -20.7 | -2.6 | -1.1 | ·
Cc1cc(C)cc(C(=O)N/N=C/c2ccoc2)c1 | -1.5 | i | -4.0 | -0.6 | 3.6 | 3.4 | ·
Cc1cc(C)cc(CC(=O)N2CCC2(C)C(=O)NS(=O)(=O)c2cccc(F)c2)c1 (stereo not drawn) | -1.4 | i | -1.4 | -0.2 | 21.2* | -4.3 | ·
O=C(NNC(=O)c1csc(-c2cnccc2C(F)(F)F)n1)c1ccc(C(F)(F)F)cc1 | 2.4 | + | -1.3 | 0.0 | 1.4 | 1.9 | i
CCCn1c(=O)[nH]c(=O)c2c1nc(-c1ccc(OC(F)F)c(OC)c1)n2CCOC | -0.3 | + | -2.7 | -1.0 | -2.7 | 1.3 | i
Cc1ccc(NC(=O)c2cc3ccccc3cc2O)cc1 | -2.5 | + | 0.8 | -102.2 | -2.4 | 2.8 | i
Cc1occc1C(=O)Nc1cnn(CCCC(=O)O)c1 | 0.4 | i | 0.3 | 0.1 | 2.5 | -0.9 | ·
O=C(O)c1cc2c(cn1)[nH]c1ccccc12 | 3.9 | · | -0.8 | -9.7 | 2.1 | 5.6 | ·
COc1c2c(cc3oc(CO[C@@H]4O[C@H](CO)[C@@H](O)[C@H](O)[C@H]4O)cc(=O)c13)O[C@H](C(C)(C)O)C2 | 2.9 | + | 1.2 | 0.6 | -1.3 | -1.1 | i
O=C(Nc1sc2c(c1C(=O)O)CCCCC2)c1ccco1 | -1.1 | i | 0.9 | 0.9 | 0.9 | -3.7 | ·
CCOc1cc(C(=O)Nc2ccc3c(c2)OCO3)ccc1OCCOc1ccccc1Cl | 1.2 | i | 2.5 | 0.2 | 1.5 | 2.3 | ·
